# Source: PubChem BioAssay AID588674 (Broad Institute, 2011)
# “And” between values parts separate entries of the source, which are not always exact repeats. Equal entries are not always repeated. About 1,800 (0.5%) of roughly 360,000 compounds were called active. The entries come from a sample that favours actives as a whole. A number with no mark means an inactive call.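 How the source made its calls: active means mean inhibition of at least 75% with every replicate also reaching 75%; inconclusive means mean inhibition at least 75% but some replicate below; inactive means mean inhibition below 75%.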
# Experiment: Shn3 3'UTR reporter decrease in osteoblasts – cell-based, Clone20 osteoblasts, firefly luciferase, set 2, Schnurri-3 inhibitor project, primary screen (AID 588674);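 further: 0% = median of neutral control wells and 100% = pilot-screen positive control compound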
# Settings: Clone20 osteoblast Shn3 3'UTR firefly luciferase, 24 h; at 12.5 µM; active compounds read high
row,Structure (SMILES),inhibition
1,CCCOC(=O)c1[nH]c2c(c1C)C(=O)CC(c1cccs1)C2 (configuration not stated),24.4%
2,CCOc1cc(/C=N/Nc2cc(C)nc3ccc(C)cc23)ccc1O,-7.54%
3,COc1cccc2sc(N(CCCN(C)C)C(=O)CCS(=O)(=O)c3ccccc3)nc12,97.2% (active)
4,Nc1nonc1-n1nnc(C(=O)N/N=C/c2cc(Br)ccc2O)c1CSC1=NCCS1,94% (active)
5,COc1ccc(C(N)c2csc(NC(=O)Nc3cccc(C(F)(F)F)c3)n2)cc1 (configuration not stated),11.3%
6,COc1ccc(C(=O)OCc2cc(=O)n3ccsc3n2)cc1F,-7.31%
7,CC1(C)CC(N2CCN(C(c3ccccc3)c3ccccc3)CC2)=CC(=[N+]2CCCCC2)C1,88.3% (active)
8,Cc1cc(C)nc(SC(C)C(=O)N/N=C/c2cccs2)n1 (configuration not stated),4.78%
9,CN(C)C=NC(=O)c1cccn1-c1ncc(C(F)(F)F)cc1Cl,-4.23%
10,O=C(Oc1ccccc1)Oc1ccc2c(c1)oc(=O)c1ccccc12,-6.2% and -3.28%
11,CCn1c(/C=C/c2ccc([N+](=O)[O-])o2)nc2ccccc2c1=O,97.2% (active)
12,CC(C)N(C(=O)[C@H]1C[C@H](CC(=O)NC(C)(C)C)C(=O)N2CCc3c([nH]c4ccc(Cl)cc34)[C@]12C)C(C)C,26.9%
13,CC1(C)C2CCC1(C)C(OC(=O)c1ccc(O)cc1)C2 (configuration not stated),21.8%
14,O=C(OCCN1C(=O)c2ccccc2C1=O)[C@@H]1CC(O)CN1S(=O)(=O)c1ccccc1[N+](=O)[O-] (some centres not stated),-5.63%
15,CCOC(=O)c1cnc(-n2nc(C)cc2C)nc1NNc1cc(C)nc(-c2ccccc2)n1,92.1% (active)
16,Cc1ccccc1NC(=O)Cn1cc(C(=O)C2CC2)c2ccccc21,8.79%
17,c1ccc(CNc2ncnc3[nH]ncc23)cc1,14.2%
18,COc1ccc2c(c1OC)C(=O)OC2Nc1nc(-c2ccccc2)cs1 (configuration not stated),89.4% (active)
19,Cc1ccc(C)c(N2CCN(C(=O)CCCn3c(=O)c4cccn4c4cccnc43)CC2)c1,8.64%
20,CCOC(=O)c1c(C)[nH]c(C2=NNC(=NC(C)COC)SC2)c1C (configuration not stated),-21.6%
21,CN(C)S(=O)(=O)c1ccc(C(=O)NCC(C)(C)N2CCOCC2)cc1,23%
22,OCCCNc1nccc(-c2cc(Nc3cccc(Cl)c3)ncn2)n1,96.3% (active)
23,COc1cc(OC)cc(C(=O)NC2CCN(C(=O)N3c4ccccc4Sc4ccccc43)CC2)c1,38.1%

row,Structure (SMILES),inhibition
1,NC(c1csc(NC(=O)Nc2cccc(C(F)(F)F)c2)n1)C1CCCCC1 (configuration not stated),92% (active)
2,COc1ccc(CNc2ncnc3ccccc23)cc1,86.1% (active)
3,CCCN(CCC)CCNC(=O)c1cc2c(C)nc3ccccc3c2o1,24.7%
4,Cc1cc(=O)c2ccc(NC(=O)c3ccccc3)cc2[nH]1,-6.37%
5,O=C(CCl)Nc1cccc(CP(=O)(c2ccccc2)c2ccccc2)c1,-0.336%
6,CN(CCO)S(=O)(=O)c1ccc2c(c1)C(=O)c1cc(S(=O)(=O)N(C)CCO)ccc1-2,16.6%
7,CC(=O)N1CCOc2ccc(S(=O)(=O)N3CCN(c4cccc(C(F)(F)F)c4)CC3)cc21,40.6%
8,COc1ccc(CCNC(=O)CN(C)S(=O)(=O)c2ccc3nc(C)sc3c2)cc1OC,-10.6%
9,Cc1ccc(NC(=O)CN2CCCCC2)c2c1CC(C)(C)O2,-24.2%
10,O=C(N/N=C/c1ccccc1O)C1CCCC1,26.7%
11,C=CCC(CC=C)(C(N)=O)c1ccccc1,1.2%
12,C/C(=N/NC(=O)c1ccn(C)n1)c1ccncc1,-3.15%
13,O=C(NC1=CC(=O)c2ccccc2C1=O)c1ccccc1,93.6% (active)
14,COc1ccc(Cc2nnc(N/N=C/c3ccccc3O)[nH]c2=O)cc1OC,91.1% (active)
15,N#Cc1c(NC(=O)c2ccc(N3CCOCC3)c([N+](=O)[O-])c2)sc2c1CCCC2,12%
16,Cc1ccc(S(=O)(=O)N2C[C@]3(O)C[C@@H]4C(=O)N(c5ccccc5)C(=O)[C@@H]4C[C@]3(OC(=O)NC3CC3)C2)cc1,7.81%
17,Cc1cc(-c2n[nH]c(=S)n2/N=C/C(Br)=C/c2ccccc2)n[nH]1,90.7% (active)
18,O=C(CN1C(=O)NC2(CCOc3ccccc32)C1=O)NCc1ccc(F)cc1 (configuration not stated),-2.61%
19,COc1cccc(CNC(=O)C(=O)NCCC2CCCCN2S(=O)(=O)c2ccc(C)cc2)c1 (configuration not stated),13.1%
20,CC12CCC(=O)C=C1CCC1C2C(O)CC2(C)C1CCC2(O)C(O)CO (configuration not stated),4.53%
21,CC1(C(=O)NS(=O)(=O)c2cccc(OC(F)F)c2)CCN1C(=O)C1CC1 (configuration not stated),-7.16%
22,Cc1ccccc1N1CCN(CCCN2C(=O)C3CCCCN3C2=O)CC1 (configuration not stated),2.03%
23,Cc1cccc(CS(=O)(=O)c2ncc(Cl)c(C(=O)Nc3ccc(F)cc3)n2)c1,95.8% (active)

row,Structure (SMILES),inhibition
1,O=C1c2ccccc2[C@@H]2C[C@@H](O)[C@H](Nc3ccccc3Cl)CCN12,55.5%
2,CN(CC1CCCO1)S(=O)(=O)c1ccc(C(=O)Nc2ccc([N+](=O)[O-])cc2)cc1 (configuration not stated),39.9%
3,O=C(OC12CC3CC(CC(C3)C1)C2)c1ccc(NCc2cc(O)ccc2O)cc1,98.1% (active)
4,N#Cc1c(-c2ccc(F)cc2)cc(C2CC2)nc1SCC(=O)c1cccs1,-3.6%
5,COCCNS(=O)(=O)c1cc(Br)ccc1OC,-12.3%
6,Cc1cc(C)nc(S/C=C/C(=O)c2ccccc2)n1,95.6% (active)
7,COc1cc(NC(=O)C2=C(C)OCCS2)c(Cl)cc1C(=O)NCCCN1CCCC(C)C1 (configuration not stated),-6.28%
8,CC(=O)/C(=N\Nc1ccc(Cl)cc1Cl)Sc1cccc2cccnc12,93% (active)
9,CC(C)c1ccc(Cc2nnc(NCCCO)[nH]c2=O)cc1,7.96%
10,CCN(CC)c1ccc(/C=N/Nc2nc(C)cc(C)n2)c(O)c1,89.4% (active)
11,Fc1cccc2ncnc(OCc3ccccc3)c12,18%
12,CCOc1ccc(NC(=S)N2CCCCCC2)cc1,-24.3%
13,COCCCNC(=O)Cn1cc(C(=O)C2CC2)c2ccccc21,11.6%
14,Cc1c(CC(=O)NCC(=O)NCC(=O)O)c(=O)oc2cc3oc4c(c3cc12)CCCC4,-25.9%
15,COc1ccc(C(=O)NCc2ccc(Cl)cc2)cc1S(=O)(=O)N1CCCC1,-1.61%
16,CCOC(=O)c1cnc2nc(SCc3ccccc3Cl)[nH]n2c1=O,-11.4%
17,N#C/C(C(=S)Nc1ccccc1)=C1/NN=C(N2CCOCC2)N1c1ccccc1,2.09%
18,COc1cc(C(=O)OCCCN2CCOCC2)cc(OC)c1OC,8.18%
19,Clc1ccc(Cl)c(Oc2ccc(Oc3nc(Cl)ccc3Cl)cc2)n1,-2.29%
20,O=C(CCCCCn1c(=S)[nH]c2cc3c(cc2c1=O)OCO3)N1CCN(c2ccc(F)cc2)CC1,8.75%
21,COc1ccc(CNc2nccs2)cc1,-11%
22,Cc1cccc2sc(N(CCCN(C)C)C(=O)CCS(=O)(=O)c3ccccc3)nc12,70.2%
23,Cc1ccc(NC(=S)N2CCCC(c3ccccc3)=N2)cc1,20.9%

row,Structure (SMILES),inhibition
1,O=C1C=C(c2cc(C(F)(F)F)cc(C(F)(F)F)c2)C[C@@H](c2ccc3c(c2)OCO3)C1,15%
2,Cc1ccc(NC(=O)c2sccc2C)cc1[N+](=O)[O-],-83.1%
3,Cc1c(NC(=O)CSc2cccc3cccnc23)c(=O)n(-c2ccccc2)n1C,19.9%
4,N#Cc1ccc(S(=O)(=O)NCC(=O)OCC(=O)NCCc2ccccc2)cc1,1.43%
5,COc1ccc(C(O)c2nc(-c3ccc4c(c3)OCO4)cs2)cc1 (configuration not stated),-17.7%
6,CCCCCCCCCCOC(=O)C[N+](C)(C)CC1CCCCC1O (configuration not stated),2.65%
7,COc1ccc(C(C)(O)c2nc(-c3ccc(C)c(C)c3)cs2)cc1 (configuration not stated),8.01%
8,O=C(CN1C(=O)NC2(CCOc3ccccc32)C1=O)Nc1cccc([N+](=O)[O-])c1 (configuration not stated),89.4% (active)
9,Cn1c(SCC(=O)N2CCOCC2)nnc1-c1ccc2ncccc2c1,-2.77%
10,O=c1c2ccccc2ncn1/N=C/c1ccccc1,-28%
11,Cc1ccc2nc(-c3ccc(Br)cc3)cn2c1,23.5%
12,Cn1c(=O)c2c(ncn2CC(COCc2ccccc2Cl)OCc2ccccc2Cl)n(C)c1=O (configuration not stated),13%
13,O=C(NCc1ccco1)C1(c2ccc(Cl)cc2)CCCC1,-21.5%
14,CC(=O)CSc1nnc(CSc2ncccn2)n1C1CCCCC1,-0.19%
15,C[C@H](C(=O)CC(=O)OC(C)(C)C)[C@H](O)c1ccc(C(F)(F)F)cc1,-13.2%
16,CN1C2CCC1CC(NC(=O)c1ccc([N+](=O)[O-])cc1)C2 (configuration not stated),-1.34%
17,O=C(NCCSCc1ccccc1)c1ccc(Cl)c(S(=O)(=O)N2CCOCC2)c1,10.8%
18,O=C(O)Cc1ccc(NCc2ccccc2Cl)cc1,-22.2%
19,COc1ccc(NC(=O)CCCOc2ccc(C(C)=O)cc2)cc1S(=O)(=O)N1CCCCC1,42.4%
20,COc1ccccc1N1CCN(C(=O)C2Cc3ccccc3CN2C(=O)c2ccco2)CC1 (configuration not stated),-11.8%
21,CCOC(=O)/C(=N\Nc1ccccc1[N+](=O)[O-])c1csc(Nc2ccccc2)n1,-7.96%
22,Cc1c(Br)c([N+](=O)[O-])nn1CC(=O)Nc1sc2c(c1C(=O)OC(C)C)CCC(C)C2 (configuration not stated),-5.32%
23,CCS(=O)(=O)Nc1ccc(C(=O)NCCSc2ccccc2)cc1,-6.43%
